Test results from PubChem BioAssay AID1159580 (chemical genetic matrix, 2015).
Hit rate of the full screen: of about 5,500 compounds, about 2,000 (36%) were called active. Another 18% or so got no clear call; they are omitted. Rule as the data show it: active = normalized growth mostly below about 0.91 (no sharp cut-off); inconclusive = no clear call, values can overlap the other calls; inactive = mostly above about 0.92. This is one part of the list.

Test: chemical genetic growth profiling, strain panel (AID 1159580);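 also: tested at 20 µM; growth read once vehicle control cultures reached saturation at 30 °C; 1 = growth at the plate median or of vehicle wells; lower values mean less growth of the strain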
Conditions: S. cerevisiae deletion strains, growth OD
[1] = locus YAR019C, strain CDC15, stronger effect = lower value
[2] = locus YBL105C, strain PKC1, stronger effect = lower value
[3] = locus YBR135W, strain CKS1, stronger effect = lower value
[4] = locus YBR136W, strain MEC1, stronger effect = lower value
[5] = locus YBR160W, strain CDC28, stronger effect = lower value
[6] = locus YDL017W, strain CDC7, stronger effect = lower value
[7] = locus YDL028C, strain MPS1, stronger effect = lower value
[8] = locus YDL101C, strain DUN1, stronger effect = lower value
[9] = locus YDL108W, strain KIN28, stronger effect = lower value
[10] = locus YDL132W, strain cdc53, stronger effect = lower value
[11] = locus YDL214C, strain PRR2, stronger effect = lower value
[12] = locus YDR052C, strain DBF4, stronger effect = lower value
[13] = locus YDR054C, strain cdc34, stronger effect = lower value
[14] = locus YDR226W, strain ADK1, stronger effect = lower value
[15] = locus YDR477W, strain SNF1, stronger effect = lower value
[16] = locus YER123W, strain YCK3, stronger effect = lower value
[17] = locus YER133W, strain GLC7, stronger effect = lower value
[18] = locus YFL009W, strain cdc4, stronger effect = lower value
[19] = locus YFL029C, strain CAK1, stronger effect = lower value
[20] = locus YFR003C, strain YPI1, stronger effect = lower value
[21] = locus YFR019W, strain FAB1, stronger effect = lower value
[22] = locus YFR028C, strain CDC14, stronger effect = lower value
[23] = locus YGR040W, strain KSS1, stronger effect = lower value
[24] = locus YGR052W, strain FMP48, stronger effect = lower value
[25] = locus YGR092W, strain DBF2, stronger effect = lower value
[26] = locus YHR030C, strain SLT2, stronger effect = lower value
[27] = locus YHR079C, strain IRE1, stronger effect = lower value
[28] = locus YHR082C, strain KSP1, stronger effect = lower value
[29] = locus YHR205W, strain SCH9, stronger effect = lower value
[30] = locus YIL147C, strain SLN1, stronger effect = lower value
[31] = locus YJL095W, strain BCK1, stronger effect = lower value
[32] = locus YJL128C, strain PBS2, stronger effect = lower value
[33] = locus YJL157C, strain FAR1, stronger effect = lower value
[34] = locus YJR016C, strain ILV3, stronger effect = lower value
[35] = locus YJR066W, strain TOR1 (second series), stronger effect = lower value
[36] = locus YJR066W, strain TOR1, stronger effect = lower value
[37] = locus YKL048C, strain ELM1, stronger effect = lower value
[38] = locus YKL067W, strain YNK1, stronger effect = lower value
[39] = locus YKL101W, strain HSL1, stronger effect = lower value
[40] = locus YKL193C, strain SDS22, stronger effect = lower value
[41] = locus YKL203C, strain TOR2, stronger effect = lower value
[42] = locus YLR113W, strain HOG1, stronger effect = lower value
[43] = locus YLR133W, strain CKI1, stronger effect = lower value
[44] = locus YLR403W, strain SFP1, stronger effect = lower value
[45] = locus YML070W, strain DAK1, stronger effect = lower value
[46] = locus YMR001C, strain CDC5, stronger effect = lower value
[47] = locus YMR205C, strain PFK2 (second series), stronger effect = lower value
[48] = locus YMR277W, strain FCP1, stronger effect = lower value
[49] = locus YNL006W, strain LST8, stronger effect = lower value
[50] = locus YNL020C, strain ARK1, stronger effect = lower value
[51] = locus YNL161W, strain CBK1, stronger effect = lower value
[52] = locus YNL183C, strain NPR1, stronger effect = lower value
[53] = locus YNL207W, strain RIO2, stronger effect = lower value
[54] = locus YNL222W, strain SSU72, stronger effect = lower value
[55] = locus YNL307C, strain MCK1 (second series), stronger effect = lower value
[56] = locus YOL078W, strain AVO1, stronger effect = lower value
[57] = locus YOL136C, strain PFK27, stronger effect = lower value
[58] = locus YOR061W, strain CKA2, stronger effect = lower value
[59] = locus YOR119C, strain RIO1, stronger effect = lower value
[60] = locus YOR231W, strain MKK1, stronger effect = lower value
[61] = locus YOR329C, strain SCD5, stronger effect = lower value
[62] = locus YPL031C, strain PHO85, stronger effect = lower value
[63] = locus YPL153C, strain RAD53, stronger effect = lower value
[64] = locus YPL204W, strain HRR25, stronger effect = lower value
[65] = locus YPL209C, strain IPL1, stronger effect = lower value
[66] = locus YPL256C, strain CLN2, stronger effect = lower value
[67] = locus YPR025C, strain CCL1, stronger effect = lower value
[68] = locus YPR106W, strain ISR1, stronger effect = lower value
[69] = locus YPR111W, strain DBF20, stronger effect = lower value
[70] = strain NNK1, stronger effect = lower value
[71] = strain TSCII, stronger effect = lower value

Measured: normalized growth

Cc1nn(Cc2cccc(C(=O)Nc3ccc(Cl)cc3)c2)c(C)c1Br
inactive: [1] 0.99 | [2] 0.976 | [3] 0.986 | [4] 0.976 | [5] 0.979 | [6] 0.985 | [7] 0.978 | [8] 0.981 | [9] 0.979 | [10] 0.976 | [11] 0.96 | [12] 0.986 | [13] 0.975 | [14] 0.978 | [15] 0.959 | [16] 0.946 | [17] 0.953 | [18] 0.978 | [19] 0.982 | [20] 0.977 | [21] 0.977 | [22] 0.981 | [23] 0.965 | [24] 1.01 | [25] 0.987 | [26] 1.1 | [27] 1.11 | [28] 1.06 | [29] 1.01 | [30] 0.978 | [31] 1 | [32] 0.952 | [33] 0.968 | [34] 0.985 | [35] 0.978 | [36] 1.06 | [37] 0.961 | [38] 0.965 | [39] 0.955 | [40] 0.975 | [41] 1.04 | [42] 0.923 | [43] 0.967 | [44] 0.99 | [45] 0.954 | [46] 0.979 | [47] 0.965 | [48] 0.98 | [49] 0.994 | [50] 0.965 | [51] 0.987 | [52] 1.04 | [53] 0.978 | [54] 0.981 | [55] 1 | [56] 0.973 | [57] 0.92 | [58] 0.96 | [59] 1.02 | [60] 0.968 | [61] 0.987 | [62] 0.963 | [63] 0.957 | [64] 0.935 | [65] 0.981 | [66] 1 | [67] 0.974 | [68] 0.982 | [69] 0.97 | [70] 0.982 | [71] 0.981

Cc1cc(C(=O)Nc2ccc(Cl)cc2)nn1C(C)(C)C
active: [42] 0.801 | [66] 0.817
inactive: [1] 0.985 | [2] 1 | [3] 0.995 | [4] 1 | [5] 0.99 | [6] 0.995 | [7] 1.01 | [8] 0.984 | [9] 0.993 | [10] 0.989 | [11] 0.967 | [12] 1 | [13] 0.984 | [14] 0.987 | [15] 0.973 | [16] 0.955 | [17] 0.97 | [18] 0.989 | [19] 0.984 | [20] 1 | [21] 0.992 | [22] 1 | [23] 0.978 | [24] 0.958 | [25] 0.982 | [26] 1.08 | [27] 0.866 | [28] 1.15 | [29] 0.951 | [30] 0.998 | [31] 0.849 | [32] 0.942 | [33] 0.973 | [34] 0.984 | [35] 0.962 | [36] 1.11 | [37] 0.983 | [38] 0.976 | [39] 0.975 | [40] 0.993 | [41] 1.05 | [43] 0.967 | [44] 0.956 | [45] 0.958 | [46] 1 | [47] 0.966 | [48] 0.975 | [49] 0.992 | [50] 0.964 | [51] 0.986 | [52] 0.893 | [53] 0.998 | [54] 0.992 | [55] 0.977 | [56] 0.985 | [57] 0.96 | [58] 0.977 | [59] 1.02 | [60] 0.877 | [61] 1 | [62] 0.982 | [63] 0.957 | [64] 0.962 | [65] 1 | [67] 0.999 | [68] 0.979 | [69] 0.978 | [70] 0.984 | [71] 0.985
